Measurements published in PubChem BioAssay.
Activity calls are given as the source filed them.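 Rule for the calls, unless noted: active = NADPH fluorescence slope more negative than the mean of all samples by about 3 SD, 99.7% confidence; inactive = the rest.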

Assays:
[1] = inhibitors of TNFa-induced NFkB p65 translocation, primary screen, imaging, HUVEC, MLSMR starter and 10KST1 sets (AID 438;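 active = inhibition above 20% together with a positive visual image hit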;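 note: compound added about 3h40 before a 20 min TNFalpha stimulation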;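 for inhibition: signal is the nuclear over cytoplasmic p65 intensity ratio per well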); conditions: HUVEC TNFa-induced p65 nuclear translocation; cell count: measured here: nuclei count (cytotoxicity indicator), at 2.08 µM; inhibition: at 2 µM, stronger effect = higher value, 0% TNFa-plus-vehicle, 100% no-TNFa wells
[2] = reduction of polyQ htt aggregates in cells – imaging, exon1htt(103Q)mCFP cells, high-content imaging, primary screen (AID 483;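 active = visual image review flags a hit and inhibition of aggregation exceeds 20%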;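 note: compound exposure lasted 3 days before fixation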;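 for nuclei count: percent of the per-plate median nuclei count of sample wells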); conditions: exon1htt(103Q)mCFP cell line, aggregate imaging, at 2 µM; inhibition of aggregation: stronger effect = higher value; nuclei count: measured here: cell count, toxicity
[3] = endothelial E-selectin expression blockers – imaging, HUVEC, immunofluorescence, MLSMR starter and 10KST1 sets, primary screen (AID 487;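 active = visually confirmed hit in the image check and inhibition above 20%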;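 for inhibition: signal is fraction of cell area covered by stained E-selectin grains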;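 for nuclei count: 100% = median nuclei count of all wells on the same plate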); conditions: HUVEC TNFalpha-induced E-selectin immunofluorescence imaging, at 2 µM; inhibition: stronger effect = higher value; nuclei count: measured here: cell number, toxicity
[4] = molecular target: Voltage-gated potassium channel subunit beta-2 (Rattus norvegicus) (UniProt P62483); test: inhibitors of rat Kvbeta2 reductase activity – biochemical, NADPH fluorescence, primary screen (AID 622;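 active = fluorescence slope higher than the sample average by over 3 SD, cut at about -0.22 in these data, passing the limit was not always enough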;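 note: slope of raw intensity against log time taken from 70 to 1610 s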); conditions: recombinant KvBeta, 4-cyanobenzaldehyde reduction, at 10 µM, stronger effect = higher value
Sequence of Voltage-gated potassium channel subunit beta-2 (Rattus norvegicus) (P62483 whole entry, looked up): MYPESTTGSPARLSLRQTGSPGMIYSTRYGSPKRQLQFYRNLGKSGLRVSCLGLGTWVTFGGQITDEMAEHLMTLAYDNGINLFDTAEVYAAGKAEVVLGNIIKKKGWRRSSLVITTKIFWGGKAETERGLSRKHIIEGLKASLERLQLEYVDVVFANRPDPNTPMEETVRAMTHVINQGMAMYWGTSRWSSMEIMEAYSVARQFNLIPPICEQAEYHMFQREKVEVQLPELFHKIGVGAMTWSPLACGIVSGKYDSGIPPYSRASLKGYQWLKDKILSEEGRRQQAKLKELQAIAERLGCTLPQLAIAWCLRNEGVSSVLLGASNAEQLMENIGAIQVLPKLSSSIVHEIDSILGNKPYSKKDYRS

[5] = molecular target: Voltage-gated potassium channel subunit beta-2 (Rattus norvegicus) (UniProt P62483); test: enhancers of rat Kvbeta2 NADPH turnover – biochemical, NADPH fluorescence, primary screen (AID 623); conditions: Recombinant KvBeta, NADPH fluorescence decrease slope, 10 min; at 10 µM; stronger effect = lower value;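 note: fluorescence intensity change per second fitted from 20 to 320 s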
[6] = molecular target: Alpha-2C adrenergic receptor (Homo sapiens) (UniProt P18825); test: compounds altering alpha2C-coupled GIRK flux – cell-based, HEK293 alpha2C/GIRK1/2, thallium flux, primary screen (AID 624;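 active = fluorescence slope after compound addition differing from the mean of all screened samples at 99.7% confidence, in either direction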;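 note: slope of fluorescence ratio to pre-addition baseline per second over 15 to 24 s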); conditions: thallium flux BTC fluorescence, at 10 µM, actives lie on both sides
Sequence of Alpha-2C adrenergic receptor (Homo sapiens) (P18825 whole entry, looked up): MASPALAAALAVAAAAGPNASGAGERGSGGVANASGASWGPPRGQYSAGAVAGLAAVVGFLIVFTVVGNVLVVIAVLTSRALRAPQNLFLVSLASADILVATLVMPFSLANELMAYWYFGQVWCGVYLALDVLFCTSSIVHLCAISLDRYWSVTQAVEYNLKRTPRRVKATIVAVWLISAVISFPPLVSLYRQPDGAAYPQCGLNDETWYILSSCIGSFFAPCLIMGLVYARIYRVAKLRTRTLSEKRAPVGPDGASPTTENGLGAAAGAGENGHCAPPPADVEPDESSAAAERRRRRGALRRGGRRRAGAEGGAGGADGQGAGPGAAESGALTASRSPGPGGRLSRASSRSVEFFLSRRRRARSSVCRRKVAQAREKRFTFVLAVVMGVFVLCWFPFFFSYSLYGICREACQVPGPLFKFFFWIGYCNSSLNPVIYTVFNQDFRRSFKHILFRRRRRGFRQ

[7] = blockers of RIG-like receptor reporter activation – cell-based, Sendai virus stimulus, luciferase, 10K MLSCN set, TLR/RLR signaling modifier project, primary screen (AID 602276;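 active = inhibition at or above 50% at 10 µM; inactive = inhibition below 50%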;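 note: firefly luciferase from ISG56 promoter only with Renilla not read in this screen; 0% = Sendai virus plus DMSO and 100% = medium plus DMSO without virus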); conditions: HEK293 RL24 IRF3 luciferase reporter, at 10 µM, stronger effect = higher value
[8] = TLR3 IRF3 reporter activation blockers – cell-based, poly I:C stimulus, luciferase, 10K MLSCN set, primary screen (AID 602277;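 active = inhibition of the reporter signal at or above 50%; inactive = inhibition below 50%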); conditions: HEK293-TLR3 RL24 IRF3 luciferase reporter, at 10 µM, stronger effect = higher value

SMILES | cell count [1] | inhibition [1] | inhibition of aggregation [2] | nuclei count [2] [%] | inhibition [3] | nuclei count [3] [%] | fluorescence slope [4] | NADPH fluorescence slope [5] | slope [6] | inhibition [7] | inhibition [8]
COc1cc2c(cc1OC)CN(C(=O)CSc1nc3[nH]ncc3c(=O)n1-c1ccccc1)CC2 | 509 | -8.2% (inactive) | -8.9% (inactive) | 86.9 | -7.3% (inactive) | 87 | -0.492 (inactive) | -2.6e-05 (inactive) | 0.00737 (inactive) | 11% (inactive) | 23.1% (inactive)
CN1CCc2c(sc3c2c(=O)n(-c2ccccc2)c2nnc(SCc4ccc(F)cc4)n32)C1 | 375 | 2.1% (inactive) | 9.2% (inactive) | 73.7 | -45% (inactive) | 210 | -0.608 (inactive) | -5.9e-06 (inactive) | 0.00622 (inactive) | 4.98% (inactive) | -12.6% (inactive)
Cc1nnc2c3ccccc3c(-c3ccccc3)nn12 | 481 | -4.4% (inactive) | -5.8% (inactive) | 92.4 | -3.3% (inactive) | 108 | -0.301 (inactive) | -4.7e-05 (inactive) | 0.00584 (inactive) | 68% (active) | 61.1% (active)
CC(=NCC1CCNCC1)C1=C(O)CC(C)(C)CC1=O | 663 | -11% (inactive) | -14.1% (inactive) | 113 | 12.1% (inactive) | 132 | -0.499 (inactive) | 4e-06 (inactive) | 0.00593 (inactive) | 4.83% (inactive) | 23.6% (inactive)
Cc1sc2nc(CN3CCN(S(=O)(=O)c4cccc5nonc45)CC3)[nH]c(=O)c2c1C | 661 | -16.4% (inactive) | 11.8% (inactive) | 60.7 | -55.1% (inactive) | 116 | -0.411 (inactive) | -5.6e-05 (inactive) | 0.00421 (inactive) | 3.59% (inactive) | 1.1% (inactive)
CCOC(=O)N1CCN(C(=O)CSc2nnc(Cc3ccccc3)o2)CC1 | 645 | -6.9% (inactive) | 10.1% (inactive) | 123 | -53.8% (inactive) | 102 | -0.525 (inactive) | -3.6e-05 (inactive) | 0.00629 (inactive) | 2.23% (inactive) | 10.9% (inactive)
O=C(OCCCCN1C(=O)c2ccccc2C1=O)c1n[nH]c2ccccc12 | 698 | 8.6% (inactive) | 12.4% (inactive) | 97 | -164% (inactive) | 155 | -0.543 (inactive) | -5.2e-05 (inactive) | 0.00475 (inactive) | 9.32% (inactive) | -4.95% (inactive)
Fc1ccc(C(c2nnnn2Cc2ccco2)N2CCN(C3CCCCC3)CC2)cc1 (stereo not given) | 297 | -3.3% (inactive) | 11.4% (inactive) | 98 | -98.2% (inactive) | 130 | -0.552 (inactive) | 3.4e-05 (inactive) | 0.00429 (inactive) | -10.1% (inactive) | -16.4% (inactive)
CCCCN=CC1=C(O)C(C(=O)OC)C(C)(C)CC1=O (stereo not given) | 390 | -4.3% (inactive) | 10.6% (inactive) | 106 | -21.7% (inactive) | 123 | -0.392 (inactive) | -6.2e-07 (inactive) | 0.0055 (inactive) | -0.949% (inactive) | -9.49% (inactive)
Cc1nc(NCc2ccc3c(c2)OCO3)c2oc3ccccc3c2n1 | 292 | 12.8% (inactive) | -3.5% (inactive) | 105 | 44.7% (inactive) | 101 | -0.516 (inactive) | 2.5e-05 (inactive) | 0.00488 (inactive) | 4.64% (inactive) | -12% (inactive)
O=c1[nH]c(SCc2ccc(F)cc2)nc2c1cnn2-c1ccc(F)cc1 | 652 | -31% (inactive) | -8.4% (inactive) | 95.8 | -0.1% (inactive) | 110 | -0.57 (inactive) | 1e-05 (inactive) | 0.00683 (inactive) | -21.2% (inactive) | -12.1% (inactive)
COc1ccc(-n2nnnc2SCC(=O)c2ccc(O)c(O)c2)cc1 | 344 | -6.5% (inactive) | 20.5% (inactive) | 91.8 | -74.4% (inactive) | 112 | -0.487 (inactive) | -0.000117 (inactive) | 0.00395 (inactive) | 13.7% (inactive) | 16.9% (inactive)
S=c1[nH]nc(-c2ccco2)n1-c1cccc2ccccc12 | 390 | 1.5% (inactive) | -1.8% (inactive) | 111 | -181% (inactive) | 104 | -0.526 (inactive) | 3.2e-05 (inactive) | 0.00555 (inactive) | -23.7% (inactive) | -8.5% (inactive)
O=C1c2ccccc2C(=O)N1C/C=C/c1ccccc1 | 320 | 6.3% (inactive) | -5.9% (inactive) | 98.3 | -3.5% (inactive) | 112 | -0.495 (inactive) | -5.2e-05 (inactive) | 0.0051 (inactive) | 21.6% (inactive) | 25.4% (inactive)
O=C(NCc1cccnc1)C1c2ccccc2C(=O)N1Cc1ccco1 (stereo not given) | 408 | 4.7% (inactive) | 7% (inactive) | 115 | 50.4% (inactive) | 113 | -0.595 (inactive) | -1.9e-05 (inactive) | 0.00603 (inactive) | 5.3% (inactive) | 11% (inactive)
Cc1nc2ccccc2c2oc(C(=O)N3CCN(C(=O)c4ccco4)CC3)cc12 | 784 | 11.3% (inactive) | 0% (inactive) | 65.6 | 4.8% (inactive) | 98.3 | -0.585 (inactive) | -1.4e-05 (inactive) | 0.00761 (inactive) | 6.87% (inactive) | 12.8% (inactive)
Cc1cccn2c(=O)c3cc(C(=O)NC4CCCC4)c(=N)n(C4CCCC4)c3nc12 | 786 | 2.4% (inactive) | -58% (inactive) | 107 | -189% (inactive) | 126 | -0.0946 (inactive) | -1.1e-05 (inactive) | 0.00161 (inactive) | 17.5% (inactive) | 32.7% (inactive)
O=C(CSc1nnc(-c2ccccc2Br)o1)Nc1cccc2ccccc12 | 541 | -12.1% (inactive) | 16.2% (inactive) | 81.3 | 33.7% (inactive) | 65.3 | -0.546 (inactive) | 2.3e-05 (inactive) | 0.00661 (inactive) | 1.31% (inactive) | -12.6% (inactive)
O=C(Nc1ccc(F)cc1)N(CCCN1CCOCC1)Cc1cc2cc3c(cc2[nH]c1=O)OCO3 | 633 | -3% (inactive) | -34.9% (inactive) | 105 | -27.7% (inactive) | 114 | -0.362 (inactive) | -4.4e-05 (inactive) | 0.00497 (inactive) | 15.6% (inactive) | 28.6% (inactive)
COc1ccc(C2C(C#N)=C(N)Oc3cc4c(cc32)OCO4)cc1 (stereo not given) | 496 | 3.5% (inactive) | 4.7% (inactive) | 105 | -103% (inactive) | 110 | -0.401 (inactive) | -5.6e-05 (inactive) | 0.00586 (inactive) | -6.84% (inactive) | 59.4% (active)
CCn1cc(C2Nc3ccccc3C(=O)N2O)c(C)n1 (stereo not given) | 428 | 8.8% (inactive) | -27.6% (inactive) | 112 | -66.4% (inactive) | 104 | -0.301 (inactive) | -4.1e-05 (inactive) | 0.0057 (inactive) | -41.1% (inactive) | -70.4% (inactive)
Cc1cc(C)c2[nH]c(=O)c(C(c3nnnn3Cc3ccc4c(c3)OCO4)N3CCC(C)CC3)cc2c1 (stereo not given) | 716 | -1.6% (inactive) | 2.1% (inactive) | 98.1 | 70% (inactive) | 73.2 | -0.428 (inactive) | 6.4e-06 (inactive) | 0.0051 (inactive) | -4.82% (inactive) | 18.2% (inactive)
O=C(c1ccc(Cl)c(F)c1F)N1CCCC1 | 384 | 4.4% (inactive) | -11.4% (inactive) | 112 | -29.8% (inactive) | 70.2 | -0.276 (inactive) | 1.2e-05 (inactive) | 0.00949 (inactive) | -9.75% (inactive) | 11.3% (inactive)
COc1ccccc1NC(=O)CSc1nnc(Cc2cccn2C)n1-c1ccc(F)cc1 | 508 | -7.5% (inactive) | 30.2% (inactive) | 86.3 | -51.1% (inactive) | 113 | -0.529 (inactive) | -2.1e-05 (inactive) | 0.00524 (inactive) | 11.3% (inactive) | 37.8% (inactive)
c1cc2c(cc1Cn1cnnn1)OCO2 | 599 | 2.1% (inactive) | -6.5% (inactive) | 107 | 26.6% (inactive) | 87.2 | -0.492 (inactive) | -6.9e-05 (inactive) | 0.00714 (inactive) | 13.3% (inactive) | 22.4% (inactive)
